Calls of active or inactive are those of the source.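 Rule for the calls: active = inhibition above 40% at one or more tested concentrations in the dose response counterscreen; inactive = inhibition below 40% at every dose tested.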
assay: general Salmonella growth or reporter suppression – synthesized compounds, round 3, counter-screen for PhoP regulon inhibitor project, SAR follow-up (AID 434990); settings: S. Typhimurium counter-screen GFP reporter fluorescence, 4 h; series mostly up to 150 µM

SMILES	outcome
O=C1C2=C(Nc3ccccc3SC2c2cccc(I)c2)c2ccccc21 (centres undefined)	inactive
O=C(Nc1cccc(F)c1)N1CCCN(Cc2ccccc2F)C1	inactive
N#Cc1ccccc1NC(=S)NCc1ccc(Cl)cc1	inactive
S=C(NCCc1ccc(Cl)cc1)Nc1ccncc1	inactive
COc1ccccc1CNC(=S)Nc1ccncc1	inactive
N#Cc1ccc(NC(=S)NCc2ccc(Cl)cc2)cc1	inactive
O=C(Nc1ccc(Cl)cc1)N1CCCN(Cc2ccccc2Br)C1	inactive
Cc1ccccc1CNC(=S)Nc1ccncc1	inactive
Cc1cccc(NC(=O)N2CCCN(Cc3ccccc3F)C2)c1	inactive
O=C(Nc1cccc(I)c1)N1CCCN(Cc2ccccc2F)C1	inactive
O=C(Nc1cccc(C(F)(F)F)c1)N1CCCN(Cc2ccccc2F)C1	inactive
Cc1ccc(NC(=O)N2CCCN(Cc3ccccc3F)C2)cc1	inactive
O=C(Nc1ccc(I)cc1)N1CCCN(Cc2ccccc2F)C1	inactive
O=C(Nc1ccc(Cl)cc1)N1CCCN(Cc2ccc(Br)cc2)C1	inactive
